Shown are actives, neighbours in structure and some others; about 3.8% of the full set was active somewhere.
KCNH2 3.1 block: blocks the human KCNH2 3.1 channel isoform. U2OS KCNH2 3.1, thallium flux FluxOr; hits give low values. 340,000 tested, 0.95% active. activity change, % (tested at about 1.8 µM);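 active = maximum activity change below -70%; inconclusive = maximum activity change from -70% to -50%; inactive = maximum activity change above -50%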;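 also: thallium influx rate constant from kinetic fluorescence after stimulation buffer; % is scaled to controls: 0 for no effect and ±100 for the full control effect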
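Channel expression came from 3.1 mutant virus (1.77 x 10^8 /mL) applied to suspended U2OS cells for 4 h. Flux was tracked with FluxOr dye plus Red40 quencher, and kinetic rate constants normalized to controls.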
hERG WT inh: KCNH2 (human, wildtype) channel inhibition; U2OS, BacMam KCNH2, thallium flux FluxOr; hits give low values; Q12809; AID 720551; 340,000 tested, 0.37% active; activity change, % at 1.84 µM;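 active = maximum activity change below -70%; inconclusive = maximum activity change between -70% and -50%; inactive = maximum activity change above -50%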; also: % is scaled to controls: 0 for no effect and ±100 for the full control effect
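U2OS cells were transduced with wild-type KCNH2 virus (2.03 x 10^8 / mL) for 4 h at room temperature, then cultured overnight at 37 C. Thallium flux was read with FluxOr dye. Rate constants were normalized to DMSO controls.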
CBFb RUNX1 block: inhibitors of human CBF-beta and RUNX1 interaction; AID 1477; Potency, µM (series often up to 59.8 µM), without a hit: at the top dose activity, negative = inhibition, usual class: inhibitors; 230,000 tested, under 10 active; AlphaScreen CBFb-His/RUNX1-biotin binding, biochemical; Q01196+Q13951; also: % of control where 0% means no effect
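His-tagged CBF-beta and biotinylated RUNX1 (30 nM each) were premixed 20 min at room temperature, exposed to compound for 15 min, then given nickel-chelate and streptavidin AlphaScreen beads (50 ng each). After 90 min, AlphaScreen signal was read.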
VDR inhibitor: blocks the human vitamin D receptor. 400,000 tested, 0.93% active. P11473. VDR-SRC2-3 peptide fluorescence polarization, 2 h. Potency, µM, for the others: max response, negative = inhibition, most hits filed as inhibitors; also: potency is read from the fitted curve at half-maximal effect; % is scaled to controls: 0 for no effect and ±100 for the full control effect
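Signal is fluorescence polarization, reporting how far test compounds block the interaction of VDR with the SRC2-3 coregulator peptide after a 2 h room-temperature incubation.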
PLK1 PBD inh: blocks phosphopeptide binding to human PLK1 polo-box domain; P53350; Plk1 PBD binding of FITC phosphopeptide, fluorescence polarization; Potency, µM, for inactives: max response, negative = inhibition, hits mostly inhibitors; 360,000 tested, 2.8% active; also: potency is read from the fitted curve at half-maximal effect; series mostly up to about 57 µM; % is scaled to controls: 0 for no effect and ±100 for the full control effect; nearly all actives have a fitted effect of over 65% in size
MBNL1-CUG inh: MBNL1-poly(CUG) RNA binding inhibition | 280,000 tested, 0.036% active | Potency, µM (top dose mostly 57.5 µM), for inactives: at the top dose activity change, negative = inhibition, most hits filed as inhibitors | Q9NR56 | TR-FRET MBNL1-His/biotin-(CUG)12 binding, 665/545 ratio; active = well fitted inhibition curve with a large enough effect in the signal ratio, with a control signal flat, not every such curve was filed as active; inconclusive = small, poorly fitted or top-dose-only effect, or effect the other way, or a change in a side signal; inactive = no such curve, though single readings can be large or run the other way; the % refers to the signal ratio; also: potency is read from the fitted curve at half-maximal effect; % is scaled to controls: 0 for no effect and ±100 for the full control effect
Target sequence (Q9NR56 whole entry, looked up): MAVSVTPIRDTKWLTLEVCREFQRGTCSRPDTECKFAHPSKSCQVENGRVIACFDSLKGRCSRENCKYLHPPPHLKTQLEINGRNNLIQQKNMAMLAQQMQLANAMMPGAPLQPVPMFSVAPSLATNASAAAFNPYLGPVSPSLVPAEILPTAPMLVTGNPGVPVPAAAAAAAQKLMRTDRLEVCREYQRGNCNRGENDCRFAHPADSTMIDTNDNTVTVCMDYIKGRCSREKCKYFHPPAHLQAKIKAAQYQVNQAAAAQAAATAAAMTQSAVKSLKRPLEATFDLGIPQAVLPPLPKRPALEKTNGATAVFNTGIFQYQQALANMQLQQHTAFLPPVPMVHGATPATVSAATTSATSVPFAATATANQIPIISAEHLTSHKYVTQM
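TR-FRET between His-tagged MBNL1 and biotin-(CUG)12 RNA, detected with Tb anti-His antibody (0.055 ng/ul) and streptavidin-XL665 (5 nM), 60 min at room temperature. Compounds titrated 92 nM to 58 uM; 665/545 nm ratio normalized to buffer and complex controls.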
Starred values were filed as active, the others as inactive; ? = inconclusive; · = no result given; [ ] = another dose, or the depositor's remark. Unless noted, calls follow the shape of the dose curve; as a rule, active = well fitted curve in the direction sought with a large enough effect; inconclusive = small, poorly fitted or top-dose-only effect, or another doubt; inactive = no such curve, though single readings can be large; an effect the other way counts as inactive or inconclusive.

SMILES	KCNH2 3.1 block	hERG WT inh	CBFb RUNX1 block	VDR inhibitor	PLK1 PBD inh	MBNL1-CUG inh
O=C(CN1CCN(C(c2ccccc2)c2ccccc2)CC1)N1CCOCC1	-15	11	3%	1%	-4%	-7%
COc1ccc(S(=O)(=O)N2CCC(C(=O)N3CCCCCC3)CC2)cc1	4	2	-1%	-10%	11µM*	3%
COc1ccc(OC)c(S(=O)(=O)Nc2ccccc2C)c1	-1	28	11%	-4%	2%	-6%
Cc1ccc(CNC(=O)c2cc(C3CC3)nc3c2c(C)nn3-c2cccc(Cl)c2C)cc1	·	·	·	4%	·	·
CCOc1cccc(C(=O)Nc2nc3c(s2)CC(C(C)(C)C)CC3)c1 (centres undefined)	·	·	·	13%	·	·
O=C(Nc1ccccc1)Nc1ccc2snnc2c1	4	-1	6%	0%	-20%	-24%
O=C1CCCC/C1=C/Nc1ccc2c(c1)OCO2	2	-7	-6%	-15%	-14%	?
CCN(C(=O)Cn1c(=O)oc2ccccc21)c1cccc(C(F)(F)F)c1	-21	-1	-1%	5%	-3%	-12%
O=C(CCN1C(=O)/C(=C\C=C\c2ccccc2)SC1=S)Nc1ccc(C(=O)O)cc1	-5	-2	·	?	24µM*	15%
Cc1ccc(Cn2c(C)c(CNCCCc3ccccc3)c(C(=O)O)c2C)cc1	·	·	·	8%	·	·
COc1ccc(Br)cc1C(=O)NC(=S)Nc1ccc(Cl)c(C(=O)O)c1	-2	-10	-4%	-7%	12µM*	2%
COc1ccc(S(=O)(=O)Oc2c(OC)cc(C(=S)N3CCOCC3)cc2OC)cc1	29	-9	·	?	27µM*	-4%
O=C(CC(c1ccccc1)(c1ccccc1)c1ccccc1)N[C@@H](Cc1ccccc1)C(=O)O	-2	3	9%	-15%	-4%	-18%
O=C(OCCN1CCOCC1)c1ccccc1	5	-16	·	-19%	24µM*	2%
CCN(CC)S(=O)(=O)c1ccc(Br)c(OC)c1	-5	13	13%	-12%	-1%	4%
N[C@H](C(=O)O)[C@H]1C[C@H]1C(=O)O	·	·	19%	-2%	·	·
C/C=C/Cn1c(SC)nc2c1c(=O)[nH]c(=O)n2C	6	-7	9%	-9%	27µM*	-7%
COc1ccc2c(c1)CCC1C2=NN(/C(C)=C\C(C)=O)C1c1ccc(F)cc1 (centres undefined)	6	·	-5%	?	12µM*	-1%
COCCCNC(=O)CCCCn1c(=O)c2ccccc2n(CC(=O)Nc2ccc(C)cc2C)c1=O	·	·	·	1%	·	·
C=C(C)C(=O)Oc1ccc(N=Nc2ccc(C)cc2)ccc1=O	4	-12	·	?	21µM*	·
COc1ccc(CNCCS(=O)(=O)NN2CCOCC2)cc1	11	-8	·	?	9.5µM*	·
COC(=O)CSc1ncc(S(=O)(=O)c2ccccc2)c(=O)[nH]1	-131*	5	·	-3%	-18%	1%
Cc1ccc(/C=C/C(=O)c2ccccc(=O)c2O)cc1C	2	3	?	45µM*	30µM*	29%
CN(C)c1ccc(NC(=O)Cn2nnc3sc4c(c3c2=O)CCC(C(C)(C)C)C4)cc1 (centres undefined)	·	·	·	6%	·	·
CCOC(=O)c1c(NC(=O)c2noc(C)c2[N+](=O)[O-])sc(C(C)=O)c1C	·	-4	-8%	-13%	24µM*	?
SMILES	KCNH2 3.1 block	hERG WT inh	CBFb RUNX1 block	VDR inhibitor	PLK1 PBD inh	MBNL1-CUG inh
C#CCOc1c(Br)cc(/C=C2/C(=O)ON=C2C)cc1OCC	-19	1	·	?	4.2µM*	6%
Cc1csc(NC(=O)CSc2nc3sc(C)c(C)c3c(=O)[nH]2)n1	12	5	-2%	?	2.4µM*	0%
NCCOB(c1ccccc1)c1ccccc1	·	·	-4%	14µM*	·	·
COc1ccc(C(=O)N(Cc2ccco2)Cc2ccco2)cc1	·	·	·	9%	·	·
Oc1ccc(/C=N/NC(=S)Nc2cccnc2)c(O)c1O	-16	-3	·	50µM*	6.7µM*	3%
Cc1ccc(C(=O)OCC(=O)NC(=O)c2cccn2C)cc1[N+](=O)[O-]	5	-7	4%	?	27µM*	·
Cc1ccc(C(=O)NCCCc2ccccc2)c(C)c1	12	1	-1%	0%	24µM*	-6%
S=C(c1ccc(N2CCOCC2)cc1)N1CCOCC1	-2	11	-6%	?	27µM*	4%
O=c1cc(-c2cccc(O)c2O)oc2ccccc12	·	·	-24%[21.7 µM]	·	·	·
CN(C)C(=O)CSc1nc2cc(S(=O)(=O)N3CCOCC3)ccc2o1	5	-1	·	?	21µM*	·
CN(C)Cc1c(O)ccc2occ(C(=O)c3ccccc3)c12	10	3	6%	9%	-1%	1%
Cc1cc2oc(=O)c(CC(=O)NCCc3ccccc3F)c(C)c2c2occ(C(C)(C)C)c12	·	·	·	16%	·	·
Cc1cc(/C=C2\C(=N)N3N=C(S(C)(=O)=O)SC3=NC2=O)c(C)n1Cc1ccccc1	23	2	?	-3%	27µM*	-6%
COC(=O)c1cc2sc(Cl)cc2n1Cc1cc(C)ccc1C	·	·	·	-11%	·	·
COc1ccc(OCC(=O)Nc2ccc3c(c2)nc(CN2CCCC2)n3C)cc1	2	1	-7%	3%	27µM*	0%
CC(C)(C)N1CSC(=S)N(Cc2ccccc2)C1	13	-16	-12%	?	?	·
COc1cccc(C=C(C#N)C(=O)c2ccccc2)c1	·	·	·	·	2.1µM*	·
CCOc1ccc(NC(=O)CCNS(=O)(=O)c2ccc3c(c2)CC(C)N3C(C)=O)cc1 (centres undefined)	-1	6	·	?	3µM*	?
CC1CCCCC1NCc1cccc([N+](=O)[O-])c1 (centres undefined)	-14	7	-2%	-13%	27µM*	?
COC(=O)C1=C(C(=O)OC)[C@@H]2N(C)c3ccc(OC)cc3[C@@]23C[C@@H](C(=O)OC)N(S(=O)(=O)c2cccs2)C3=N1	·	·	3%[13.1 µM]	·	·	·

Screening results as filed in PubChem BioAssay.
